SMN2 splice enh = SMN2 splice variant enhancement | 2.8% of 210,000 active | HEK293 SMN2-luciferase splicing reporter, luminescence, 30-36 h | Potency, µM (doses to about 46.1 µM), without a hit: at the top dose activity change, positive = activation, usual class: activators | AID 1458; note: % of control where 0% means no effect; nearly all actives have a fitted effect of over 55% in size
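HEK293 cells carry an SMN2 […]–luciferase reporter in which exon 7 inclusion puts luciferase in frame. Cells were plated 10-12 h before compound addition, then incubated 30-36 h at 37C. ONE-Glo luminescence was read; sodium butyrate at 4.5 mM final served as control.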
NPC1 promoter act = NPC1 promoter activation. Huh7 NPC1 promoter luciferase reporter, 24 h. AID 485313. 2.4% of 320,000 active. Potency, µM (series often up to 9.22 µM), for inactives: top-dose activation, usual class: activators; note: % of control where 0% means no effect; nearly all actives have a fitted effect of over 60% in size
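In 1536-well qHTS, Huh7 cells harboring an NPC1 promoter–luciferase construct received compound for 24 h; activation was quantified by luminescence following luciferase reagent addition.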
KinaseGlo FLuc = blocks Kinase-Glo luciferase, a counter-screen artifact; Q27757; Potency, µM (doses to about 38.3 µM), without a hit: top-dose activity change, negative = inhibition, hits mostly inhibitors; 0.28% of 200,000 active; Kinase-Glo luciferase, ATP luminescence, 8 min; note: % is set by controls: 0 for no effect and ±100 for the full control effect; nearly all actives have a fitted effect of over 60% in size
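Substrate mix (final 50 mM imidazole pH 7.2, 50 mM KCl, 7 mM MgCl2, 10 uM ATP, 0.01% Tween 20, 0.05% BSA) plus pin-tool compound, then Kinase-Glo detection mix; 8 min ambient, luminescence read.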
Rab9 prom act = activators of Rab9 promoter; Huh7 Rab9 promoter-luciferase reporter, luminescence, 24 h; Potency, µM (doses to about 9.22 µM), inactives show at the top dose activation, negative = inhibition, usual class: activators; 2.8% of 320,000 active; AID 485297; note: % of control where 0% means no effect; nearly all actives have a fitted effect of over 60% in size
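Promoter activation is measured as luciferase luminescence in Huh7 cells stably transfected with a Rab9 promoter–luciferase construct, following 24 h compound exposure at 37 °C and 10 min reagent incubation at ambient temperature.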
ELG1 genotox = induces genotoxicity in HEK293T cells with luciferase-tagged ELG1; HEK293T ELG1-luciferase reporter, luminescence, 16 h; Potency, µM (titrated, usually from 46 µM), inactives show at the top dose activity change, positive = activation, usual class: activators; 1.3% of 330,000 active; AID 504466; note: % of control where 0% means no effect; nearly all actives have a fitted effect of over 60% in size
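ELG1-luciferase HEK293T cells, 2,000/well; compound pinned in; 16 hr, 37 °C, 5% CO2; ONE-Glo, 30 min RT; luminescence on CCD imager.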
FLuc counter = firefly luciferase modulation, counter-screen for miR-21 project; Potency, µM (top dose mostly 57.5 µM), inactives show at the top dose activity change, negative = inhibition, hits mostly inhibitors; AID 588342; P08659; 6.9% of 360,000 active; purified FLuc, Km substrates, luminescence inhibition;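 note: plate controls were vehicle for no effect and reference inhibitor for full effect; nearly all actives have a fitted effect of over 55% in size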
Target sequence (P08659 whole entry, looked up): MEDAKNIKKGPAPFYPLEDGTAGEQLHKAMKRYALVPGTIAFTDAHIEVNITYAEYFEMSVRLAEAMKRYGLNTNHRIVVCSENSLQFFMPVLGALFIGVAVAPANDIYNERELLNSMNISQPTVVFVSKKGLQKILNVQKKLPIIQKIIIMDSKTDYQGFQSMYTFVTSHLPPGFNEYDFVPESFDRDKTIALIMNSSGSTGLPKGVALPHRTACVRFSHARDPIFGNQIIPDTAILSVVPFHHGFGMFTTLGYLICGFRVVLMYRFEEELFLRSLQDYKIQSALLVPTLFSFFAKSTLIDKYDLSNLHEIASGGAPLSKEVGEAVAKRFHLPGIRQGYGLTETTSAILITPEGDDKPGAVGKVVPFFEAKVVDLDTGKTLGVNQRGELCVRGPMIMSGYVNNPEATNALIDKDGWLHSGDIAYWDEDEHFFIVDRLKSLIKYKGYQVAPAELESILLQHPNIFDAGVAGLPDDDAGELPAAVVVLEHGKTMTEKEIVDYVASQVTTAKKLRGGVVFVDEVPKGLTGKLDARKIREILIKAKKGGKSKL
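Purified P. pyralis luciferase, 10 nM final, with Km-level 10 uM D-luciferin and 10 uM ATP in 50 mM Tris acetate pH 7.5, 10 mM Mg acetate, 0.01% Tween-20, 0.05% BSA; 6-point qHTS titration about 60 µM downward; luminescence read.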
An asterisk follows results filed as active; u = inconclusive; x = no result shown; [ ] = remark or other dose. This is a sample that favours compounds with a hit; in the whole collection about 7.4% have one here. Calls come from the whole dose curve; as a rule, active = well fitted curve in the direction sought with a large enough effect; inconclusive = small, poorly fitted or top-dose-only effect, or another doubt; inactive = no such curve, though single readings can be large; an effect the other way counts as inactive or inconclusive. Potency is the fitted concentration of half-maximal effect.

SMILES	SMN2 splice enh	NPC1 promoter act	KinaseGlo FLuc	Rab9 prom act	ELG1 genotox	FLuc counter
Cc1ccc(-c2ccc(SCC(=O)NC3CCCC3)nn2)cc1	x	13%	x	11%	-2%	u
Cc1ccc(-c2nc3cc(N)ccc3o2)cc1	0.71µM*	0.45µM*	-10%	0.45µM*	0.33µM*	0.6µM*
COC(=O)c1c(-c2cccs2)csc1NC(=O)c1cccnc1	-1%	28%	-5%	u	6%	17µM*
COc1ccc(S(=O)(=O)c2cnc3ccc(Cl)cc3c2N2CCCCC2C)cc1 (configuration not stated)	-40%	x	x	x	x	4%
N[C@H](C(=O)O)[C@H](N)C(=O)O	-11%[9.22 µM]	x	-2%[7.66 µM]	x	x	x
COc1ccc(C(=O)/C=C2/Sc3cc4c(cc3N2C)OCO4)cc1	x	17%	x	u	u	u
Cc1ccc(C)c(NC(=O)Cn2cc(C(=O)c3cccs3)c3ccccc32)c1	15%	x	x	x	x	6%
O=C(CN1C(=O)C2CCCCN2c2ccc(C(=O)N3CCCC3)cc21)NCc1ccccc1F (configuration not stated)	x	x	x	x	x	4%
c1ccc2c3c([nH]c2c1)[C@@H]1[C@H]2CC[C@H]([C@H]4CCCN[C@H]42)N1CC3	-2%[20.6 µM]	x	1%[17.1 µM]	x	x	x
CCOc1ccc(OCC(=O)Nc2nccs2)cc1	5µM*	0.5µM*	11µM*	u	0.92µM*	0.95µM*
CN(Cc1cccnc1)C(=O)c1ccc2nc(Cc3ccccc3F)oc2c1	x	27%	x	u	1%[9.26 µM]	24µM*
COc1ccc(CCNC(=O)Cn2c(=O)n(-c3ccc(OC)c(OC)c3)c(=O)c3ccccc32)cc1OC	-11%	x	x	x	x	-4%
COc1ccc(-c2cc(C(=O)NC3CCCC3)c3ccccc3n2)cc1	x	14%	x	6%	-3%	6.7µM*
O=C(Nc1ccc(Cl)c(Cl)c1)N1CC=CCC1	u	2.5µM*	-3%	3.5µM*	u	12µM*
CCOCCc1nn2c(=O)cc(COC(=O)c3ccccc3OC)nc2s1	x	x	x	x	x	-1%
O=C(Cn1nnc(-c2cccs2)n1)N1CCOCC1	-1%	-3%	-2%	4%	13%	0%
O=C(Nc1ccccc1)N1CCC2(CC1)CCN(C(=O)c1cnccn1)CC2	-11%	x	-2%	x	x	x
CCOc1ccc(S(=O)(=O)N(C)c2ccc(OCC(=O)Nc3nccs3)cc2)cc1	-15%	-2%	0%	-1%	-13%	4%
COC(=O)c1sccc1NC(=O)Nc1ccc(OC)cc1	x	18%	x	20%	u	1.7µM*
Cc1cc(-c2ccc(C)c(S(=O)(=O)N(C)c3ccc(C)c(C)c3)c2)on1	x	x	x	x	x	-1%
Cc1nn(-c2ccccc2)c(Cl)c1/C=N/Nc1nncc(=O)[nH]1	x	3%	x	-2%	11%	15µM*
COc1ccc(OC(=O)COc2ccc(C)cc2)cc1	3%	15%	3%	-1%	5%	u
O=c1oc2ccccc2cc1-c1cn2cc(Cc3ccc(Cl)cc3)sc2n1	-2%	x	x	x	x	-1%
O=C(Nc1ccccc1)O/N=C/c1ccccc1Cl	0%	6%	-16%	-3%	15%	u
COc1ccc(-c2ccc(SCC(=O)NC3CCCCC3)nn2)cc1	x	u	x	2.2µM*	u	1.7µM*
SMILES	SMN2 splice enh	NPC1 promoter act	KinaseGlo FLuc	Rab9 prom act	ELG1 genotox	FLuc counter
Cc1ccc(/C(N)=N/OC(=O)c2ccc(Cl)cc2Cl)cc1	11µM*	3.2µM*	-4%	2.5µM*	u	1.1µM*
COC(=O)C1C(=O)c2c([nH]c(C(=O)OC3CCCCC3)c2C)CC1C (configuration not stated)	13µM*	2.8µM*	1%	2.8µM*	u	1.7µM*
COc1cccc(-c2cc(C(=O)N/N=C/c3ccco3)c3ccccc3n2)c1	x	-1%	x	1%	1%	3.4µM*
Cc1cc(C)c(NC(=O)COCc2cc(-c3cccs3)on2)c(C)c1	x	x	x	x	x	-11%
COc1cc(OC)cc(C(=O)NCCc2csc(-c3ccc(C(F)(F)F)cc3)n2)c1	x	x	x	x	x	-12%
Cc1cccc2nc(CSc3nc4ccccc4o3)cn12	-2%	1%	-4%	20%	13%	15µM*
CCc1ccc(-c2cn(-c3nc(C)cc(C)n3)c(=N)o2)cc1	2%	2%	-4%	0%	-8%	5.4µM*
O=C(c1cc(-c2cccc(Cl)c2)nc2ccccc12)N1CCN(c2ccccn2)CC1	x	5%	x	11%	-22%	19µM*
Cc1cccc(NC(=O)C2C3C=CC(O3)C2C(=O)O)c1 (configuration not stated)	x	-1%	x	1%	-7%	-2%
Cc1ccc(-c2cc(C(=O)N3CCN(C(=O)c4ccco4)CC3)no2)cc1	-14%	15%	-4%	-4%	10%	u
Cc1cc(C)n2cc(CSc3nc4ccccc4s3)nc2n1	11µM*	u	3%	3.5µM*	u	21µM*
COc1cc(SC)ccc1C(=O)Nc1ccncc1	-50%	0%	0%	-21%	12%	u
Cc1ccc(NC(=O)C2CCCN(c3ncnc4onc(C)c34)C2)cc1Cl (configuration not stated)	x	x	x	x	x	1%
CCCCOC(=O)Nc1nnc(/C=C/c2ccc(OC)cc2)s1	-4%	-4%	-2%	-1%	2%	u
Nc1nc2ccc(-c3nc4ccccc4o3)cc2s1	7.9µM*	1.1µM*	-1%	0.63µM*	u	1.3µM*
COc1ccc(NC(=O)/C(C#N)=C\c2ccc(N3CCOCC3)o2)cc1	x	u	-8%	u	9%	1.9µM*
O=C(Nc1ccc2c(c1)CCC2)c1ccc(F)c(S(=O)(=O)N2CCOCC2)c1	-9%[1.84 µM]	28%	-4%	u	6%	u
CCOC(=O)c1cc(=O)n2c(nc3ccccc32)[nH]1	x	28%	x	u	13%	24µM*
CCOc1ccccc1NC(=O)CSc1ncc2c(n1)-c1ccccc1N(CC)S2(=O)=O	x	x	x	x	x	2%
O=C(Cn1nnc(-c2cccs2)n1)OC1CCCCC1	-2%	-2%	-1%	2%	0%	13µM*
CC(C)c1nnc(NC(=O)CC(=O)Nc2ccccc2C(=O)O)s1	-17%	2.5µM*	-14%	3.5µM*	u	4.8µM*
CSc1nnc2c(n1)OC(c1cccc(O)c1Cl)Nc1ccccc1-2 (configuration not stated)	6%	x	x	x	x	-14%
O=C(Nc1cccc(-c2nc3ncccc3o2)c1)c1sc2cc(Cl)ccc2c1Cl	-9%	5%	-1%	16%	u	-12%
CCCCc1nc2c(c3c1C[C@H](C)OC3)CN(C(=O)Cc1cccc(OC)c1)CC2	-5%[9.22 µM]	x	-5%[7.66 µM]	x	x	x
COc1ccc(NC(=O)CN2CCCN(S(=O)(=O)c3ccc(Br)cc3)CC2)c(OC)c1	-28%	x	x	x	x	-8%
Cc1cc(C)c(NC(=O)Cn2c(=O)n(-c3ccc(F)cc3)c(=O)c3c(C)c(C(=O)N(C)C)sc32)c(C)c1	x	x	x	x	x	-3%

Compound activity deposited in PubChem BioAssay by National Center for Advancing Translational Sciences (NCATS).
